Values without a mark were called inactive.
Tested on: Vero E6 infected with SARS-CoV-2
Test: inhibition of SARS-CoV-2 cytopathic effect; higher = more antiviral protection, active = above 15
Settings: 48 h

For `O=S1(=O)c2cccc3cccc(c23)N1CCCN1CCN(c2ccc(F)cc2)CC1` [fananserin], the “inhibition of SARS-CoV-2 cytopathic effect” value (“inhibition” for short) (1 nM) was -2.57%, the “inhibition” value (8.33 nM) was -1.46% and the “inhibition” value (100 nM) was -1.21%. The “inhibition” value (833.33 nM) was -2.34% and the “inhibition” value (10000 nM) was -0.89%.
For `CN(C)C(=O)c1ccc(S(=O)(=O)c2ccc(NC(=O)[C@@](C)(O)C(F)(F)F)c(Cl)c2)cc1`, the “inhibition” value (1 nM) was -0.45%, the “inhibition” value (8.33 nM) was 0.49% and the “inhibition” value (100 nM) was 0.27%. For the same molecule, the “inhibition” value (833.33 nM) was 0.59% and the “inhibition” value (10000 nM) was -3.54%.
In the case of `CN1CCN(C(=O)C2C(C(=O)O)[C@H]3CC[C@@H]2O3)CC1` (stereo not given in full), the “inhibition” value (1 nM) is reported as -1.86%, the “inhibition” value (8.33 nM) is reported as 0.2% and the “inhibition” value (100 nM) is reported as 0.49%. The “inhibition” value (833.33 nM) was 0.2% and the “inhibition” value (10000 nM) was -0.43%.
With `COc1ccc(N2CCOCC2)c2sc(NC(=O)N3CCC(C)(O)CC3)nc12` [tozadenant] the “inhibition” value (1 nM) was 1.95%, the “inhibition” value (8.33 nM) was 8.03% and the “inhibition” value (100 nM) was -0.04%. For the same molecule, the “inhibition” value (833.33 nM) was -0.08% and the “inhibition” value (10000 nM) was -2.66%.
For `CCCC(O)C(CC)CO` (stereo not given) [2-ethyl-1,3-hexanediol], the “inhibition” value (1 nM) was 4.92%, the “inhibition” value (8.33 nM) was 0.49% and the “inhibition” value (100 nM) was 1.14%. The “inhibition” value (833.33 nM) was 0.52% and the “inhibition” value (10000 nM) was 0.65%.
`NC(=O)c1cnc(N[C@@H]2CCCC[C@@H]2N)nc1Nc1cccc(-n2nccn2)c1` was tested, and the “inhibition” value (1 nM) was -1.26%, the “inhibition” value (8.33 nM) was -0.3% and the “inhibition” value (100 nM) was 2.11%. The “inhibition” value (833.33 nM) was -0.39% and the “inhibition” value (10000 nM) was 24.4% (active).
For `C[N+](C)(C)CC#CCN1CCCC1=O` [oxotremorine-M], the “inhibition” value (1 nM) was -3.6%, the “inhibition” value (8.33 nM) was -0.15% and the “inhibition” value (100 nM) was 2.23%. For the same molecule, the “inhibition” value (833.33 nM) was -2.21% and the “inhibition” value (10000 nM) was 0.38%.
With `NP(N)(=O)NC(=O)c1ccc(F)cc1` [flurofamide] the “inhibition” value (1 nM) was 3.53%, the “inhibition” value (8.33 nM) was -1.42% and the “inhibition” value (100 nM) was -1.3%. The “inhibition” value (833.33 nM) was 0.9% and the “inhibition” value (10000 nM) was 5.62%.
`CC(=O)N[C@@H](Cc1ccc(O)cc1)C(=O)O` [N-acetyl-tyrosine] was tested, and the “inhibition” value (1 nM) was -0.05%, the “inhibition” value (8.33 nM) was 1.2% and the “inhibition” value (100 nM) was 0.23%. The “inhibition” value (833.33 nM) was 2.56% and the “inhibition” value (10000 nM) was 4.82%.
With `NS(=O)(=O)c1cc2c(cc1Cl)NC(C1CC3C=CC1C3)NS2(=O)=O` (stereo not given) [cyclothiazide] the “inhibition” value (1 nM) was 2.43%, the “inhibition” value (8.33 nM) was 0.31% and the “inhibition” value (100 nM) was 3.55%. The “inhibition” value (833.33 nM) was -0.08% and the “inhibition” value (10000 nM) was -1.44%.
